Results on five molecules are retold here after PubChem BioAssay.

The test system of test [1] is Human papillomavirus type 1a protein E7 (residues 44-93). The test is described as follows: small molecules binding HPV E7 44-93 – biochemical, small-molecule microarray, residues 44-93, 635 nm fluorescence, primary screen (AID 1108).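 Note: E7 fragment applied at 1 µg/mL in TBST for 1 h at 4 C; score combines spot fluorescence with its signal to noise ratio.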 The note with it: fluorescence 635 nm, higher = more signal.
Test [2] can be described thus: hepatitis C replication reporter changes, two-sided – Huh7 cells, luciferase reporter, HCV replication inhibitor project, primary screen (AID 1109).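 Note: huh7 hepatoma cells harbouring a luciferase neomycin HCV replicon reporter; luciferase luminescence as measure of HCV replicon replication; test concentration not given here.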 The note with it: Huh7 HCV replicon luciferase reporter, 48 h; higher = more signal. A general note: A reporter such as luciferase makes a cellular process visible.
Test [3] has as its target Left-right determination factor 2 (Homo sapiens) (UniProt O00292). Put plainly: small molecules binding LEFTY2 protein – biochemical, small-molecule microarray, 635 nm fluorescence scan, primary screen (AID 1110). The conditions noted are these: higher = more signal.
Test [4] deals with Calmodulin-1 (Homo sapiens) (UniProt P0DP23). The test is described as follows: small molecules binding calmodulin-1 with EGTA – biochemical, small-molecule microarray, Cy5-labelled CALM1, profiling panel (AID 1111).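 Note: labelled calmodulin applied in Tris saline Tween buffer holding calcium plus EGTA and DTT.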 The conditions noted are these: Cy5-CALM1 binding fluorescence, higher = more signal.
Test [5] shares this target. The test is described as follows: small molecules binding Ca-loaded calmodulin-1 – biochemical, small-molecule microarray, Cy5-labelled CALM1, plus calcium, artefact control for SMM control-protein annotation, profiling panel (AID 1112).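 Note: score merges spot fluorescence with signal to noise from triplicate slides.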 The conditions noted are these: Cy5-CALM1 binding fluorescence, higher = more signal.
A short description of test [6]: probe aWnt5a binding to arrayed compounds – biochemical, biotinylated probe, 635/667 nm fluorescence, primary screen (AID 1113).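 Note: score merges 667 nm fluorescence intensity with signal-to-noise per printed feature.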 The note with it: small-molecule microarray, higher = more signal.
The nature of test [7]: probe aShh binding to arrayed compounds – biochemical, biotinylated probe, 635/667 nm fluorescence, primary screen (AID 1114).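 Note: probe is biotin-labelled aShh protein from a stem cell growth factor screen; measures binding of labelled protein to compounds printed on the slide; score merges feature fluorescence at 667 nm with signal-to-noise.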 The note with it: small-molecule microarray, higher = more signal.
A short description of test [8]: probe aNog binding to arrayed compounds – biochemical, biotinylated probe, 635/667 nm fluorescence, primary screen (AID 1115).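 Note: probe is biotinylated aNog protein used at 0.15 µg/mL for 1 h at 4 C; z-score combines 667 nm fluorescence of each spot with its signal to noise.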 The conditions noted are these: small-molecule microarray, higher = more signal.
For test [9], the target named is Torsin-1A-interacting protein 1 (Homo sapiens) (UniProt Q5JTV8). The test is described as follows: compound microarray binding of lysate hLAP1 – cell lysate, small-molecule microarray, COS7 lysate, 635/667 nm fluorescence, primary screen (AID 1116). The note with it: 635 nm fluorescence, higher = more signal.
For test [10], the target named is Alpha-bungarotoxin (Bungarus multicinctus) (UniProt P60615). The test is described as follows: compounds binding labelled alpha-BTX control protein – biochemical, small-molecule microarray, Alexa647 label, 635/667 nm fluorescence, artefact control for SMM control protein annotation, profiling panel (AID 1117). The note with it: alpha-BTX-A647 binding fluorescence, higher = more signal.

A further test concerns the target Albumin (Bos taurus) (UniProt P02769). The test is described as follows: compounds binding labelled BSA control protein – biochemical, small-molecule microarray, Alexa647 label, 635/667 nm fluorescence, artefact control for SMM control protein annotation, profiling panel (AID 1118).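 Note: score merges 667 nm emission intensity and signal-to-noise per printed compound spot.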 The conditions noted are these: BSA-A647 binding, fluorescence 635 nm, higher = more signal.

The nature of test [11]: probe aXIP binding to arrayed compounds – biochemical, NeuroSMM set, 635/667 nm fluorescence, primary screen (AID 1119).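 Note: probe is the protein aXip251-270 applied at 1 µg/mL to compound-printed slides; binding of probe to printed compounds measured as 667 nm fluorescence plus signal to noise.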 The note with it: small-molecule microarray, higher = more signal, called active from +8 up or from −8 down.
Test [12] is described as follows: probe aNOTCH3 binding on compound microarray – biochemical, small-molecule microarray, 635/667 nm fluorescence, primary screen (AID 1120).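 Note: probe is a biotin-tagged antibody raised against NOTCH3 rather than NOTCH3 protein; score merges spot fluorescence near 667 nm with spot signal to noise.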 The note with it: higher = more signal.
Test [13] in a line: probe aNOTCH2 binding on compound microarray – biochemical, small-molecule microarray, 635/667 nm fluorescence, primary screen (AID 1121).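 Note: score merges feature fluorescence read at 667 nm with its signal to noise.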 The conditions noted are these: higher = more signal.
In test [14] the target is Carbonic anhydrase 2 (Homo sapiens) (UniProt P00918). The test is described as follows: compounds binding carbonic anhydrase 2 – biochemical, small-molecule microarray, Alexa647-labelled CAII, profiling panel (AID 1122). The note with it: CAII-A647 binding fluorescence, higher = more signal.
Test [15] can be described thus: COS7 lysate on small-molecule microarray, probe aHis, 635 nm (AID 1123).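 Note: z-score combines 667nm fluorescence intensity with signal-to-noise per printed compound spot.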 The note with it: COS7 cell lysate, fluorescence, higher = more signal.
Test [16] in a line: probe aLAP1 signal on lysate-treated microarray – cell lysate, small-molecule microarray, COS7 lysate, primary screen (AID 1124).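 Note: lysate comes from COS7 cells expressing LAP1 and is applied at 0.3 µg/mL; score merges spot fluorescence near 667 nm with signal-to-noise over triplicate slides.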 The conditions noted are these: probe aLAP1, fluorescence, higher = more signal.
A further test deals with Sam68 (KHDRBS1). Put plainly: compounds binding KHDRBS1 protein – biochemical, small-molecule microarray, 635 nm fluorescence, primary screen (AID 1125).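 Note: score merges 667 nm channel intensity with signal to noise over triplicate slides.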 The conditions noted are these: higher = more signal.
The subject of test [17] is Chordin-like protein 2 (CHRDL2). Put plainly: compounds binding chordin-like 2 – biochemical, small-molecule microarray, 635 nm fluorescence, primary screen (AID 1126).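 Note: printed compound slides probed with Chrdl2 protein at 4 µg/mL for 1 h at 4 C; score merges 667 nm emission intensity with signal to noise over three replicate slides.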 The note with it: fluorescence 635 nm, higher = more signal.
Test [18] deals with Concanavalin-A (Canavalia ensiformis) (UniProt P02866). Put plainly: compounds binding concanavalin A lectin – biochemical, small-molecule microarray, Alexa647 label, 635 nm, artefact control for SMM control protein annotation, primary screen (AID 1127).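 Note: z combines 667 nm emission intensity with signal-to-noise across three replicate slides.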 The conditions noted are these: ConA-A647 binding fluorescence, higher = more signal.

SMILES strings stand for the structures. Active and inactive are the calls of the source.

Sequence of Left-right determination factor 2 (Homo sapiens) (O00292 whole entry, looked up): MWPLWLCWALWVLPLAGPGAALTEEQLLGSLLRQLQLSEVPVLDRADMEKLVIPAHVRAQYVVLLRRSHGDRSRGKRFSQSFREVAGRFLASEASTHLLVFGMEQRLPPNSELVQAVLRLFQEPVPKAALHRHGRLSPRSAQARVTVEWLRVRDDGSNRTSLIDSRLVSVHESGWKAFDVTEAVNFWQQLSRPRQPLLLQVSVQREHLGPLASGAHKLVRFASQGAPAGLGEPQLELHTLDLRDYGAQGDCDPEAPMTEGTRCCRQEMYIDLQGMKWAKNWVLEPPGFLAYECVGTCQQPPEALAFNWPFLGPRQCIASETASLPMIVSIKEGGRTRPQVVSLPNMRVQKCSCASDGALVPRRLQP
Sequence of Concanavalin-A (Canavalia ensiformis) (P02866 whole entry, looked up): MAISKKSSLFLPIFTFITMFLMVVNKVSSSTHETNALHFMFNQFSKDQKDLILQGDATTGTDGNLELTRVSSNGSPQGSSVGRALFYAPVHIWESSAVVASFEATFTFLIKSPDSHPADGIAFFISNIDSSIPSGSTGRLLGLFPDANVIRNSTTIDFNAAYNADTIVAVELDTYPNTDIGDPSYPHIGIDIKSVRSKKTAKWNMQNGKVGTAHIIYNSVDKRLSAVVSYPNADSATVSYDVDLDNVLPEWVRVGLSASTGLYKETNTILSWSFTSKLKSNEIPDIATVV
Sequence of Albumin (Bos taurus) (P02769 whole entry, looked up): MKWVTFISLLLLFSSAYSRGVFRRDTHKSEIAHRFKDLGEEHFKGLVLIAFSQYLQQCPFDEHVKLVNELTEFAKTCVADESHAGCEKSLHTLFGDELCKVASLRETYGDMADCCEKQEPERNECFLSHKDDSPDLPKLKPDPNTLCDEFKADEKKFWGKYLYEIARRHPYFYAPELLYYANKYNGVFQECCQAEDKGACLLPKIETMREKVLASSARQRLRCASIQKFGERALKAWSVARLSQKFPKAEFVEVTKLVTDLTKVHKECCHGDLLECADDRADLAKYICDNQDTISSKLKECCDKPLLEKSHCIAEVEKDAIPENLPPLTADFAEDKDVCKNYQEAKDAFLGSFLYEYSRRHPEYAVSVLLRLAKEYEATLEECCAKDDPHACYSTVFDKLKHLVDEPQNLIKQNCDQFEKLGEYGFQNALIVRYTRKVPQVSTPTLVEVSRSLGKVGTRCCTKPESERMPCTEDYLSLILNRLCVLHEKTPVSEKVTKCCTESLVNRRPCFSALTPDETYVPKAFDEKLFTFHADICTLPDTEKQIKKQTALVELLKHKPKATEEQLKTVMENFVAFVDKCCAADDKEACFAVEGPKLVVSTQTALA
Sequence of Torsin-1A-interacting protein 1 (Homo sapiens) (Q5JTV8 whole entry, looked up): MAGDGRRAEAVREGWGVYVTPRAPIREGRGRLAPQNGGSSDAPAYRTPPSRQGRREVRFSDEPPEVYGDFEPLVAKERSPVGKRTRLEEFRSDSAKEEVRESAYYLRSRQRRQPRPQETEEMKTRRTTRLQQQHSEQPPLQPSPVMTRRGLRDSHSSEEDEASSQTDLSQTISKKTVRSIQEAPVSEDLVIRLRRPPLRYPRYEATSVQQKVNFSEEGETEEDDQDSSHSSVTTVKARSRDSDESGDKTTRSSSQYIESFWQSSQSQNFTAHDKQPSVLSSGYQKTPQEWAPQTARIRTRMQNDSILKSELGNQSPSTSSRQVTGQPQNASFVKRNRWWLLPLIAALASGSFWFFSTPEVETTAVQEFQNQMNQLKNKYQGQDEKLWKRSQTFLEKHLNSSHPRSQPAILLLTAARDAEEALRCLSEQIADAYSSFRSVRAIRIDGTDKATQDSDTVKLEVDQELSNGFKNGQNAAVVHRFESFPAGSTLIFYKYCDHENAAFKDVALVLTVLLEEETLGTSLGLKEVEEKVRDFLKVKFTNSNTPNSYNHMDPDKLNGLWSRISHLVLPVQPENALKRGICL
Sequence of Alpha-bungarotoxin (Bungarus multicinctus) (P60615 whole entry, looked up): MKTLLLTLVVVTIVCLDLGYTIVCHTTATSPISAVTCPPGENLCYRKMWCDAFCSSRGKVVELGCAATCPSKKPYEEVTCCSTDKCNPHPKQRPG

As to `Cc1ccc(S[C@]2(C(=O)NCC(C)C)CC(=O)N(Cc3cc(C(F)(F)F)cc(C(F)(F)F)c3)[C@@H]2c2ccc(CO)cc2I)cc1`, the composite z-score was 0.133 in test [1]; -2.48 in test [3]; -0.571 in test [4]; 0.0903 in test [5]; -0.166 in [6]; 0.108 in test [7]. The composite z-score in test [8] is 0.225; in [9], 0.116; in test [10] it was -1.05; with Albumin (Bos taurus) it was 0.0274; in test [12], -0.188; in [13] it was -0.0415. Also, the composite z-score in test [14] is 0.89; in test [15], 0.234; in test [16] it was 0.77; in the test on Sam68 (KHDRBS1), -0.47; in test [17], -1.76; in test [18], -1.39. Besides, the z-score in test [2] is -1.01. The composite Z-score in [11] is 0.786 (inactive).

Take `C=C(CCCC)/C(=C/C[C@@H](OC(C)=O)c1ccccc1OCCO)c1cnc2ccccc2c1`: the composite z-score in test [1] was 0.75; in test [3], 0.157; in test [4] it was -0.0416; in [5] it was -0.418; in test [6], -0.124; in [7], -0.0977. Besides, the composite z-score in test [8] was 0.369; in [9] it was 0.44; in test [10], 0.157; with Albumin (Bos taurus), 0.263; in [12], 0.033; in [13], -0.0209. Further, the composite z-score in [14] worked out at 0.684; in [15], 0.206; in test [16], 0.719; with Sam68 (KHDRBS1), 0.97; in [17], 0.333; in [18], 0.535. Further, in test [2], the z-score was -2.25. Also, the composite Z-score in test [11] was 0.523 (inactive).

With `CCOC(=O)[C@H]1CC=C2CC1C(=O)N1CCC[C@@H]1[C@@H]2O[Si](C)(C)C(C)(C)C` (stereo not given in full), the composite z-score in [1] is -0.404; in test [3], 0.377; in test [4] it was -1.45; in test [5], -1.61; in test [6], -0.237; in test [7] it was -0.297. Further, the composite z-score is 0.14 in [8]; -0.523 in [9]; -1.15 in test [10]; -0.0458 with Albumin (Bos taurus); -0.213 in test [12]; -0.161 in test [13]. Further, the composite z-score in [14] was -0.386; in test [15], 0.168; in test [16], -0.407; with Sam68 (KHDRBS1) it was -0.0813; in [17] it was -0.287; in test [18], -2.28. In test [2], this molecule had a z-score of -3.01. For the same molecule, the composite Z-score in test [11] is 0.131 (inactive).

Take `O=C1O[C@H](c2ccccc2)[C@H](c2ccccc2)N2[C@H]1[C@@H](C(=O)NC[C@H](O)c1ccccc1)[C@]1(C(=O)Nc3ccccc31)[C@H]2c1ccc(OCCO)cc1`: the composite z-score in test [1] is 1.38; in test [3], 0.119; in [4], 0.475; in test [5], 0.245; in test [6], -0.0882; in test [7] it was -0.167. In addition, the composite z-score is 0.0821 in [8]; 1.5 in test [9]; 1.33 in [10]; 0.466 with Albumin (Bos taurus); -0.0647 in test [12]; -0.082 in [13]. Further, the composite z-score came to 0.59 in [14]; 1.67 in test [15]; 0.218 in [16]; 1.31 in the test on Sam68 (KHDRBS1); 0.25 in test [17]; 1.14 in [18]. In [2], this molecule had a z-score of -2.05. Moreover, the composite Z-score in [11] is -0.249 (inactive).

Take `CN(C)C(=O)[C@]1(Cc2ccccc2CN=[N+]=[N-])N=C(c2ccc(OCCCO)cc2)O[C@@H]1c1ccccc1CN=[N+]=[N-]`: the composite z-score in test [1] was found to be 1.47; in test [3] it was 0.189; in test [4] it was 0.324; in [5], 0.708; in test [6], 0.216; in test [7], 0.249. Further, the composite z-score in [8] is 0.76; in test [9], 1.39; in test [10] it was 0.832; in the test with Albumin (Bos taurus), 0.933; in [12] it was 0.442; in [13], -0.0508. Also, the composite z-score in [14] is 0.545; in [15] it was 2.72; in [16], 0.751; with Sam68 (KHDRBS1), 1.32; in test [17], -0.223; in test [18], 0.758. The molecule also registered a z-score in [2] of -3.12. Moreover, the composite Z-score in test [11] was -0.384 (inactive).
